Molecules are shown by their SMILES. Values joined by “and” are separate entries in the source; they are usually repeats but may differ in a detail not shown here. Equal values may be shown once. Results filed as inconclusive are left out. Active and inactive are the calls of the source. Unless noted, calls come from the whole dose curve; as a rule, active = well fitted curve in the direction sought with a large enough effect; inconclusive = small, poorly fitted or top-dose-only effect, or another doubt; inactive = no such curve, though single readings can be large; an effect the other way counts as inactive or inconclusive. Numbered stars: 1 amine (or outer) side, 2 acyl side, 3 side chain; on linkers, the order of the positions; unused ones are H or OH. Bridge positions count the residues as written; N and C are the ends. Square brackets hold non-standard residues; d marks the D form. Peptide text beside a SMILES is read from it. I, II: the chains in the order shown. Actinocin(9to1) = Cc1c2oc3c(C)ccc(C(=O)[*:1])c3nc-2c(C(=O)[*:2])c(N)c1=O; NMeV = CN[C@H](C(=O)O)C(C)C; Sar = CNCC(=O)O

The nature of experiment [1]: qHTS assay for cell viability of the p53RE-bla HCT-116 cell line (AID 743292). Note: % is set by controls: 0 for no effect and ±100 for the full control effect; nearly all actives have a fitted effect of over 55% in size. In a few lines: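 CellSensor p53RE-bla HCT-116 cells (4,000/well) pre-incubated 5 h at 37 C, then exposed to compounds in DMSO for 16 h at 37 C. Viability read as ATP content by CellTiter-Glo luminescence after 30 min at room temperature.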
The nature of experiment [2]: qHTS Assay for Identifying Gametocytocidal Compounds (AID 743244).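 For max response: % is set by controls: 0 for no effect and ±100 for the full control effect; actives lower the fluorescent signal which means gametocytes are killed.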 Note: potency is the fitted concentration of half-maximal effect. As to conditions: P. falciparum 3D7 stage III-V gametocytes, alamarBlue, 72 h; max response: stronger effect = lower value. The procedure, abridged: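 Late gametocytes (III–V), P. falciparum 3D7; 72 h drug, then 24 h alamarBlue; resazurin reduction read by fluorescence.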
In general terms: In qHTS, concentration-response curves come from the screen itself.

Experiment [3] can be described thus: qHTS assay for cell viability of HEK293 cells (AID 743288). Note: % is set by controls: 0 for no effect and ±100 for the full control effect; nearly all actives have a fitted effect of over 50% in size. As to conditions: ATP luminescence (CellTiter-Glo), 18 h, stronger effect = lower value. The procedure, abridged: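 Luminescent ATP quantitation served as the viability read-out. Cells (parental HEK293, 2,000/well) received compounds after at least 5 h at 37 C and were exposed for 18 h before a 30 min room-temperature reagent step.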

Experiment [4] in a line: qHTS profiling for inhibitors of Plasmodium falciparum (3D7) proliferation (AID 743322).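 Note: infected erythrocytes exposed to compound for 72 h before lysis; 100% = DMSO vehicle wells and 0% = 0.29 µM artemisinin.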 Conditions: P. falciparum 3D7 proliferation; at 28.7 µM (top of the series) unless noted. The procedure, abridged:
(§1)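 Erythrocytes infected with P. falciparum (0.3% parasitemia, 2.5% hematocrit) incubated with compounds 72 h at 37 C, 5% CO2. Lysis with saponin/Triton buffer containing SYBR Green I, overnight at room temperature in the dark; DNA fluorescence (485/535 nm) normalised to 0.29 uM artemisinin and DMSO.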

Experiment [5] in a line: qHTS profiling for inhibitors of Plasmodium falciparum (DD2) proliferation (AID 743323; call rule not given here). As to conditions: lower = more inhibition; at 28.7 µM (top of the series) unless noted. In a few lines: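 SYBR Green fluorescence (ex 485, em 535 nm) of lysed cultures gives parasite DNA content; wells normalized to artemisinin (0.29 uM) and DMSO controls. Infected red cells: 0.3% parasitemia, 2.5% hematocrit, 72 h, 37 C.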

A short description of experiment [6]: qHTS profiling for inhibitors of Plasmodium falciparum (HB3) proliferation (AID 743324).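 Note: 100% = DMSO vehicle wells and 0% = artemisinin-treated control wells.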 As to conditions: Plasmodium falciparum HB3 blood-stage proliferation; at 28.7 µM (top of the series) unless noted. In a few lines: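 P. falciparum HB3 grown in erythrocytes (0.3% parasitemia, 2.5% hematocrit final) with compound for 72 h at 37 C, 5% CO2. Parasite DNA detected by SYBR Green after saponin/triton lysis overnight; normalized to 0.29 uM artemisinin and DMSO.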

Experiment [7] is described as follows: qHTS profiling of the MIPE4 collection as inhibitors of Plasmodium falciparum (3D7) proliferation (AID 743344; call rule not given here;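 note: scaled between DMSO vehicle wells and 0.29 µM artemisinin as full inhibition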). Conditions: P. falciparum 3D7 in erythrocytes, SYBR Green DNA fluorescence, 72 h; at 28.5 µM (top of the series) unless noted. The procedure, abridged:
as §1

The nature of experiment [8]: qHTS profiling of the MIPE4 collection as inhibitors of Plasmodium falciparum (DD2) proliferation (AID 743345; call rule not given here). As to conditions: P. falciparum Dd2 in erythrocytes, SYBR Green DNA, 72 h; at 28.5 µM (top of the series) unless noted. The source says: Plasmodium falciparum is a virulent malarial parasite that kills 1-2 million people worldwide each year. Transmitted by mosquitoes, the sporozoite form of the parasite enters the blood stream to infect hepatocytes, where they become merozoites that infect red blood cells (erythrocytes). Within erythrocytes, merozoites begin a […] cycle of growth and division, after which the parasite is released to infect new red blood cells. Gametocytes, which form within erythrocytes as well, circulate in the bloodstream and are ingested by the mosquito, thereby completing the life cycle. To profile malarial isolates for differential chemical responses and to identify inhibitors of malarial growth, an assay that measures P. falciparum growth and replication within erythrocytes was employed. This assay uses a DNA binding fluorescent dye (SYBR Green) to detect parasite DNA following cell lysis. Because mature erythrocytes lack DNA, only Plasmodium-derived DNA is detected.
The SYBR Green viability assay was adapted from a method described previously (Plouffe et al., 2008). For screening 3 ul culture medium was dispensed into 1536 well black clear bottom plates (Aurora Biotechnologies) using a Multidrop Combi (Thermo Fisher Scientific Inc.), 23 nL compounds in DMSO were added by a pin tool (Kalypsys), and 5 ul of erythrocytes infected with P. falciparum (0.3% parasitemia, 2.5% hematocrit final concentration) were added. The plates were incubated at 37 C in a humidified incubator in 5% CO2 for 72 h, and 2 ul lysis buffer (20 mM Tris HCl, 10 mM EDTA, 0.16% saponin, 1.6% triton X, 10X SYBR Green I supplied as 10,000X […] by Invitrogen) was added to each well. The plates were mixed for 25 sec with gentle shaking and incubated overnight at room temperature in the dark. The following morning, fluorescence intensity at 485(14) nm excitation and 535(25) nm emission wavelengths was measured on an EnVision (Perkin Elmer) plate reader. Plate reads were normalized relative to the control inhibitor (0.29 uM artemisinin) and vehicle (DMSO) wells present on each plate and then corrected by an algorithm using vehicle-only control plates at the beginning and end of the compound plate stack.

A short description of experiment [9]: qHTS profiling of the MIPE4 collection as inhibitors of Plasmodium falciparum (DD2) proliferation (Rep 2) (AID 743346; call rule not given here). Conditions: P. falciparum Dd2 in erythrocytes, SYBR Green DNA, 72 h; at 28.5 µM (top of the series) unless noted. In a few lines: as §1
A short description of experiment [10]: qHTS profiling of the MIPE4 collection as inhibitors of Plasmodium falciparum (HB3) proliferation (AID 743347; call rule not given here;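 note: plate controls were DMSO vehicle wells for no effect and artemisinin wells for full effect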). Conditions: P. falciparum HB3 in erythrocytes, SYBR Green DNA, 72 h; at 28.5 µM (top of the series) unless noted. The procedure, abridged: as §1

As for `CN(C)C(=S)SC(=S)N(C)C`, the molecule was called inactive in experiment [1].

As to `CCCC(=O)O[C@]1(C(=O)CO)CC[C@H]2[C@@H]3CCC4=CC(=O)CC[C@]4(C)[C@H]3[C@@H](O)C[C@@]21C`, the max response in [2] is 1.99% (inactive).

For the molecule `C=C(CC)C(=O)c1ccc(OCC(=O)O)c(Cl)c1Cl`, the max response in experiment [3] is -7.15% (inactive). Also, in [1], the result was inactive.

As for `COc1cccc2c1C(=O)c1c(O)c3c(c(O)c1C2=O)C[C@@](O)(C(=O)CO)C[C@@H]3O[C@H]1C[C@H](N)[C@H](O)[C@H](C)O1`, in [1], the molecule was called inactive. Also, the remaining parasite growth % (stronger effect = lower value) in experiment [4] is -4.76%. The activity, percent of control in experiment [5] was -2.65%. Besides, in [6], the remaining proliferation (% of control), lower = more inhibition is -0.62%.

Turning to `CC(O)(P(=O)(O)O)P(=O)(O)O`, in experiment [3], the max response was -5.92% (inactive). Besides, the result in [1] was inactive.

Take `COc1ccc(CN2CCN(C(c3ccc(F)cc3)c3ccc(F)cc3)CC2)c(OC)c1OC`: the max response in experiment [2] was 1.04% (inactive). In [7], this molecule showed a parasite growth, % of DMSO control of 4.59%. The parasite growth remaining, % of DMSO control (lower = more inhibition) in [8] turned out to be 8.3%. The same molecule showed a parasite growth, % of control (lower = inhibition) in experiment [9] of 26.6%. For the same molecule, the growth, % of control in experiment [10] was 6.18%.

In the case of `CN(C)/N=N/c1nc[nH]c1C(N)=O`, the figures for the max response in experiment [2] and in [3] were 5.22% (inactive) and 4.22% (inactive), respectively. For the same molecule, the molecule was called inactive in experiment [1].

For the molecule `OC[C@@H](O)[C@@H](O[C@@H]1O[C@H](CO)[C@H](O)[C@H](O)[C@H]1O)[C@H](O)[C@@H](O)CO`, the max response in [2] was 9.4% (inactive).

With `Oc1ccc(Cl)cc1Sc1cc(Cl)ccc1O`, the outcome in [1] was inactive.

Take `CC(=O)Oc1ccc(C(c2ccc(OC(C)=O)cc2)c2ccccn2)cc1`: the max response was 7.87% (inactive) in experiment [2] and -9.96% (inactive) in experiment [3].

For `COc1cccc(CCc2ccccc2OCC(CN(C)C)OC(=O)CCC(=O)O)c1` (configuration not stated), the Potency in experiment [2] is 3720 nM (active). Further, in experiment [4], the remaining parasite growth % (stronger effect = lower value) stood at 1.08%. The activity, percent of control in experiment [5] came to 1.06%. In [6], the remaining proliferation (% of control), lower = more inhibition came to 1.2%. The molecule further showed a parasite growth, % of DMSO control in experiment [7] of 7.32%. Also, in experiment [8], the parasite growth remaining, % of DMSO control (lower = more inhibition) came to 11.9%. In experiment [9], this molecule had a parasite growth, % of control (lower = inhibition) of 21.2%. This molecule returned a growth, % of control in experiment [10] of 5.27%.

`CC[C@@H](CO)NCCN[C@@H](CC)CO`: in [2], the max response was 6.57% (inactive). The molecule also returned a parasite growth, % of DMSO control in experiment [7] of 98.8%. Moreover, in experiment [8], the parasite growth remaining, % of DMSO control (lower = more inhibition) came to 106%. Also, the parasite growth, % of control (lower = inhibition) in experiment [9] stood at 68.5%. Further, the growth, % of control in experiment [10] came to 106%.

For the molecule `C[C@]12CC[C@@H]3c4ccc(O)cc4CC[C@H]3[C@@H]1CC[C@@H]2O`, the max response in experiment [2] was 23.5% (inactive) and 41.3% (inactive); in experiment [3], -9.32% (inactive). The result in [1] was inactive.

Regarding `COC1=CC(=O)C[C@@H](C)[C@]12Oc1c(Cl)c(OC)cc(OC)c1C2=O`, the values for the max response in experiment [2] and in experiment [3] were 1.7% (inactive) and -14.5% (inactive), respectively. The call in experiment [1] was inactive.

Turning to `CC1=C(C(=O)OC(C)C)C(c2cccc([N+](=O)[O-])c2)C(C(=O)OC2CN(C(c3ccccc3)c3ccccc3)C2)=C(N)N1` (configuration not stated), in [2], the max response was 7.23% (inactive). In [7], the parasite growth, % of DMSO control came to 6.8%. Also, the parasite growth remaining, % of DMSO control (lower = more inhibition) in [8] stood at 7.73%. The molecule also yielded a parasite growth, % of control (lower = inhibition) in experiment [9] of 24.4%. In [10], this molecule gave a growth, % of control of 9.79%.

Regarding `O=c1ccc2ccccc2o1`, the max response in experiment [2] is 15.4% (inactive); in experiment [3], 8.9% (inactive) and -9.16% (inactive) and -5.08% (inactive). Besides, in [1], the call was inactive.

With `Cc1cccc(C)c1NC(=O)CN1CCN(CCCC(c2ccc(F)cc2)c2ccc(F)cc2)CC1`, the max response in [2] was 0.546% (inactive). Also, the parasite growth, % of DMSO control in experiment [7] was determined as 13.4%. The parasite growth remaining, % of DMSO control (lower = more inhibition) in experiment [8] worked out at 52.4%. Moreover, the parasite growth, % of control (lower = inhibition) in [9] was found to be 19.6%. In experiment [10], this molecule registered a growth, % of control of 8.04%.

Turning to `Nc1ccn([C@@H]2O[C@H](CO)[C@@H](O)C2(F)F)c(=O)n1`, the max response in [2] is 15.6% (inactive) and -5% (inactive). Further, the remaining parasite growth % (stronger effect = lower value) in experiment [4] was -1.17% [at 57.5 µM]. Further, the activity, percent of control in [5] stood at 1.07% [at 57.5 µM]. In experiment [6], the remaining proliferation (% of control), lower = more inhibition amounted to 0.276% [at 57.5 µM].

For the molecule `NC(=NCCCCCCN=C(N)/N=C(\N)Nc1ccc(Cl)cc1)/N=C(\N)Nc1ccc(Cl)cc1`, the max response in [3] is -23.7% (inactive) and -11.7% (inactive) and -27.9% (inactive).

Take `C=CCc1ccc(O)c(OC)c1`: the max response in experiment [2] was 4.9% (inactive); in experiment [3], -4.89% (inactive) and -5.68% (inactive). Moreover, the result in experiment [1] was inactive.

As to `Cc1c2oc3c(C)ccc(C(=O)N[C@@H]4C(=O)N[C@H](C(C)C)C(=O)N5CCC[C@H]5C(=O)N(C)CC(=O)N(C)[C@@H](C(C)C)C(=O)O[C@@H]4C)c3nc-2c(C(=O)N[C@@H]2C(=O)N[C@H](C(C)C)C(=O)N3CCC[C@H]3C(=O)N(C)CC(=O)N(C)[C@@H](C(C)C)C(=O)O[C@@H]2C)c(N)c1=O` (I: T[dV]P[Sar][NMeV] / II: T[dV]P[Sar][NMeV]; ester I:1-I:C, II:1-II:C; linker I:N-II:N via Actinocin(9to1)), the Potency in experiment [2] was 70.8 nM (active). For the same molecule, the molecule was called inactive in experiment [1].

As to `O=C(O)CCCCC(=O)O`, the results for the max response in experiment [2] and in experiment [3] were -5.63% (inactive) and 0.134% (inactive), respectively. Further, the result in [1] was inactive.

(Values after PubChem BioAssay (NCATS).)
